Measurements as given in the supplement of paper PMC9446081.
Screen size: about 39,000 compounds; about 220 (0.56%) showed activity. This is one part of a sample in which actives are shown more often than they occur.
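Further: Wild-type cells incubated without shaking, value is the mean of two biological replicates.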

The compounds below were run on Escherichia coli K-12 BW25113 (assay: relative growth (OD600 normalised to plate interquartile mean) (fraction); higher = less growth inhibition, active = 0.2 or less). Conditions: 50 µM; LB; incubation time: overnight (16-24 h).
With N=c1sccn1CC(=O)O the relative growth was 1.04 (inactive).
For CCn1cc(C(=O)O)c(=O)c2cc(F)c(N3CCN(C)CC3)cc21.CS(=O)(=O)O, the relative growth was 0.0455 (active).
For COC1(NC(=O)Cc2cccs2)C(=O)N2C(C(=O)[O-])=C(COC(N)=O)CSC21.[Na+] (stereo not drawn), the relative growth was 0.0688 (active).
With CN(C)c1ccc(O)c2c1CC1CC3C(N(C)C)C(O)=C(C(N)=O)C(=O)C3(O)C(O)=C1C2=O.Cl (stereo not drawn) the relative growth was 0.0626 (active).
For COc1ccc(NC(=O)Nc2ccc3c(c2)CC(=O)N([C@H](C)CO)C[C@@H](C)[C@@H](CN(C)S(=O)(=O)c2c(C)noc2C)O3)cc1, the relative growth was 0.969 (inactive).
For C[C@H](O)C#Cc1ccc2c(c1)O[C@H](CN(C)C(=O)Cc1ccccn1)[C@H](C)CN([C@@H](C)CO)S2(=O)=O, the relative growth was 1.01 (inactive).
With Cc1c(N)nc([C@H](CC(N)=O)NC[C@H](N)C(N)=O)nc1C(=O)N[C@H](C(=O)N[C@H](C)[C@@H](O)[C@H](C)C(=O)N[C@H](C(=O)NCCc1nc(-c2nc(C(=O)NCCCNCCCCN)cs2)cs1)[C@@H](C)O)[C@@H](O[C@@H]1O[C@@H](CO)[C@@H](O)[C@H](O)[C@@H]1O[C@@H]1O[C@H](CO)[C@@H](O)[C@H](OC(N)=O)[C@@H]1O)c1c[nH]cn1 the relative growth was 0.0715 (active).
With CN(C)CCC=C1c2ccccc2COc2ccc(CC(=O)O)cc21.Cl the relative growth was 0.0442 (active).
For CC(C)NC(=N)NC(=N)Nc1ccc(Cl)cc1.Cl, the relative growth was 0.965 (inactive).
With CC(=O)N[C@H](C)c1cn(C)nc1C the relative growth was 1.03 (inactive).
For O=C(Cn1nnc2ccccc2c1=O)Nc1nnc[nH]1, the relative growth was 0.982 (inactive).
In the case of C[C@@H]1CCCCO[C@@H](CN(C)C(=O)Nc2ccc3c(c2)OCO3)[C@H](C)CN([C@H](C)CO)C(=O)c2cc(NS(=O)(=O)c3ccc(F)cc3)ccc2O1, the relative growth is reported as 1.01 (inactive).
C[C@]1(C(=O)NCc2ccccc2)c2ccccc2C(=O)N(Cc2ccc(OC(F)(F)F)cc2)[C@H]1c1ccc(CO)cc1 was tested, and the relative growth was 0.983 (inactive).
In the case of Cc1nn(C)cc1NC(=O)C[C@@H]1CC[C@@H]2[C@H](COc3ccc(NC(=O)C4CCOCC4)cc3C(=O)N2C)O1, the relative growth is reported as 0.986 (inactive).
With CN(C)CCN1CCc2ncc(Cn3cncn3)n2CC1 the relative growth was 0.99 (inactive).
For Cc1noc(C)c1S(=O)(=O)N(C)C[C@H]1Oc2c(NS(=O)(=O)c3cn(C)cn3)cccc2C(=O)N([C@H](C)CO)C[C@@H]1C, the relative growth was 0.992 (inactive).
For NNC(=O)c1c(O)c2c([nH]c1=O)CCCC2, the relative growth was 0.95 (inactive).
For C[C@H]1CN([C@@H](C)CO)C(=O)Cc2cc(NC(=O)CCN3CCOCC3)ccc2O[C@@H]1CN(C)S(=O)(=O)c1cn(C)cn1, the relative growth was 1.03 (inactive).
In the case of CC(=O)OCC1=C(C(=O)[O-])N2C(=O)C(NC(=O)Cc3cccs3)C2SC1.[Na+] (stereo not drawn), the relative growth is reported as 0.0435 (active).
In the case of O=C(NCC(F)(F)F)[C@@H]1[C@@H](CO)[C@@H]2Cn3c(cccc3=O)[C@@H]2N1C(=O)C1CCC1, the relative growth is reported as 1 (inactive).
In the case of C[C@@H]1CCCCO[C@@H](CN(C)C(=O)C2CCCCC2)[C@@H](C)CN([C@H](C)CO)C(=O)c2cc(NC(=O)CCC(F)(F)F)ccc2O1, the relative growth is reported as 0.92 (inactive).
With CN(C)[C@@H]1C(=O)C(C(=O)NCN2CCCC2)=C(O)[C@@]2(O)C(O)=C3C(=O)c4c(O)cccc4[C@@](C)(O)[C@H]3C[C@@H]12 the relative growth was 0.516 (inactive).
CC1CCc2c(N3CCC(O)CC3)c(F)cc3c(=O)c(C(=O)O)cn1c23 (stereo not drawn) was tested, and the relative growth was 0.0484 (active).
With COc1ccccc1S(=O)(=O)N(C)C[C@H]1OCc2cn(nn2)CCCC(=O)N([C@@H](C)CO)C[C@H]1C the relative growth was 1.05 (inactive).
For NS(=O)(=O)c1cc(-c2nn[nH]n2)c(NCc2cccs2)cc1Cl, the relative growth was 0.965 (inactive).
For Cc1noc(C)c1S(=O)(=O)Nc1ccc2c(c1)C(=O)N([C@@H](C)CO)C[C@H](C)[C@H](CN(C)CC1CC1)O2, the relative growth was 0.999 (inactive).
In the case of COc1ccc([Si](C)(C)[C@H]2[C@H](CCOC(=O)NCCCCCC(=O)NO)O[C@]3(C(=O)N(Cc4cccc(N5CCCCC5=O)c4)c4ccccc43)[C@@H]2C)cc1, the relative growth is reported as 1.02 (inactive).
For COc1ccc(CN(C)C[C@H]2OCCCC[C@H](C)Oc3ccc(NC(=O)Nc4ccc(OC)cc4)cc3C(=O)N([C@@H](C)CO)C[C@H]2C)cc1, the relative growth was 0.901 (inactive).
For CON=C(C(=O)NC1C(=O)N2C(C(=O)OC(C)OC(C)=O)=C(COC(N)=O)CSC12)c1ccco1 (stereo not drawn), the relative growth was 0.881 (inactive).
Cc1ccc(S(=O)(=O)N[C@H]2CC[C@H](CCNC(=O)CN3CCOCC3)O[C@@H]2CO)cc1 was tested, and the relative growth was 1 (inactive).
With CC(NCCCc1cccc(C(F)(F)F)c1)c1cccc2ccccc12.Cl (stereo not drawn) the relative growth was 0.0467 (active).
In the case of C[C@H](CO)N1C[C@H](C)[C@@H](CN(C)C(=O)Nc2ccc(C(F)(F)F)cc2)Oc2ccc(NS(=O)(=O)c3ccc(Cl)cc3)cc2CC1=O, the relative growth is reported as 0.982 (inactive).
For CN(C)C1C(O)=C(C(N)=O)C(=O)C2(O)C(O)=C3C(=O)c4c(O)cccc4C(C)(O)C3C(O)C12.Cl (stereo not drawn), the relative growth was 0.0578 (active).
For Nc1c2c(=O)[nH]c(=O)cc-2[nH]n1-c1ccccc1, the relative growth was 0.972 (inactive).
For Cn1c(=O)oc2cc(S(=O)(=O)N3CCC[C@H](C(=O)NN4CCOCC4)C3)ccc21, the relative growth was 0.99 (inactive).
In the case of O=c1[nH]cc(F)c(=O)[nH]1, the relative growth is reported as 0.196 (active).
With CC(C)(C)OC(=O)N1CCC(N)CC1 the relative growth was 0.98 (inactive).
CC1(C)S[C@H]2[C@@H](NC(=O)[C@@H](NC(=O)N3CCN(S(C)(=O)=O)C3=O)c3ccccc3)C(=O)N2[C@@H]1C(=O)O was tested, and the relative growth was 0.237 (inactive).
In the case of CN(C)c1ccc(O)c2c1C[C@@H]1C[C@@H]3[C@@H](N(C)C)C(=O)C(C(N)=O)=C(O)[C@]3(O)C(=O)[C@H]1C2=O, the relative growth is reported as 0.0589 (active).
C[C@H]1CN([C@@H](C)CO)S(=O)(=O)c2ccc(C3=CCCC3)cc2O[C@@H]1CN(C)S(=O)(=O)c1ccc(F)cc1 was tested, and the relative growth was 1.02 (inactive).
With Oc1c(Cl)cc(Cl)c2cccnc12 the relative growth was 0.111 (active).
With C=C1c2cccc(O)c2C(=O)[C@@H]2C(=O)[C@]3(O)C(=O)[C@@H](C(N)=O)C(=O)[C@@H](N(C)C)[C@@H]3[C@@H](O)[C@H]12 the relative growth was 0.0752 (active).
For CC(C)CC#Cc1ccc2c(c1)O[C@H](CN(C)C(=O)NC1CCCC1)[C@H](C)CN([C@@H](C)CO)S2(=O)=O, the relative growth was 0.997 (inactive).
In the case of O=C(C[C@@H]1CC[C@@H](NS(=O)(=O)c2ccc(F)cc2)[C@@H](CO)O1)N1CCC(Cc2ccccc2)CC1, the relative growth is reported as 0.987 (inactive).
CN(C)CCOC(c1ccccc1)c1ccccc1.Cl was tested, and the relative growth was 1.12 (inactive).
In the case of Cc1noc(C)c1S(=O)(=O)Nc1ccc2c(c1)CC(=O)N([C@H](C)CO)C[C@@H](C)[C@H](CN(C)C(=O)NC(C)C)O2, the relative growth is reported as 1.03 (inactive).
For C[C@@H]1CN([C@H](C)CO)C(=O)Cc2cc(NC(=O)Nc3ccc(F)cc3)ccc2O[C@@H]1CN(C)Cc1ccc(Cl)c(Cl)c1, the relative growth was 1.02 (inactive).
COc1c(N2CC3CCCNC3C2)c(F)cc2c(=O)c(C(=O)O)cn(C3CC3)c12.Cl (stereo not drawn) was tested, and the relative growth was 0.0459 (active).
In the case of CNC[C@H]1Oc2cc(C#CCN(C)C)ccc2S(=O)(=O)N([C@H](C)CO)C[C@@H]1C, the relative growth is reported as 1.02 (inactive).
With NCC1OC(OC2C(N)CC(N)C(OC3OC(CO)C(O)C(N)C3O)C2O)C(O)C(O)C1O.O=S(=O)(O)O (stereo not drawn) the relative growth was 0.982 (inactive).
C[C@H](CO)N1C[C@H](C)[C@@H](CN(C)S(C)(=O)=O)Oc2c(NC(=O)Nc3ccc4c(c3)OCO4)cccc2C1=O was tested, and the relative growth was 0.991 (inactive).
For CC(=O)N1C[C@@H]2C(=O)N(C)C3(CCN(S(=O)(=O)Cc4ccccc4)CC3)[C@H]2C1, the relative growth was 0.958 (inactive).
With CCN1CCN(CC(=O)Nc2ccc(-c3cccc4c(=O)cc(N5CCOCC5)oc34)c3sc4ccccc4c23)CC1 the relative growth was 0.981 (inactive).
CO[C@@H]1CN(C)C(=O)c2cc(NS(=O)(=O)CC(F)(F)F)ccc2OC[C@@H](C)N(C(=O)c2ccc3c(c2)OCO3)C[C@H]1C was tested, and the relative growth was 0.937 (inactive).
Cc1noc(C)c1NC(=O)Nc1ccc2c(c1)C(=O)N([C@@H](C)CO)C[C@@H](C)[C@H](CN(C)S(=O)(=O)c1ccc(F)cc1)OCCCC[C@H](C)O2 was tested, and the relative growth was 1.03 (inactive).
For O=C1CN(N=Cc2ccc([N+](=O)[O-])o2)C(=O)N1, the relative growth was 0.0462 (active).
With CN1CCN(C(=O)C[C@@H]2CC[C@@H]3[C@H](COC[C@H](O)CN3C(=O)Nc3ccc4c(c3)OCO4)O2)CC1 the relative growth was 0.974 (inactive).
In the case of CCn1nc(C(=O)O)c(=O)c2cc3c(cc21)OCO3, the relative growth is reported as 0.0537 (active).
